Test results as given in the supplement of paper PMC11732987, “Enantioselective OTUD7B fragment discovery through chemoproteomics screening and high-throughput optimisation” (Communications Chemistry, 2025).

Tests used:
Experiment in all cases: log2 ratio of Biotin-Ahx-Ub-VS probe labelling (fragment/DMSO); higher = less target engagement (more negative = stronger competition), active = hit call of the paper (q ≤ 0.05, log2 ratio ≤ -1)
Conditions in all cases: compound concentration: 200 uM; treatment time: 3 h
USP42 = molecular target: T1, USP42 (UniProt Q9H9J4)
T1 sequence (whole entry): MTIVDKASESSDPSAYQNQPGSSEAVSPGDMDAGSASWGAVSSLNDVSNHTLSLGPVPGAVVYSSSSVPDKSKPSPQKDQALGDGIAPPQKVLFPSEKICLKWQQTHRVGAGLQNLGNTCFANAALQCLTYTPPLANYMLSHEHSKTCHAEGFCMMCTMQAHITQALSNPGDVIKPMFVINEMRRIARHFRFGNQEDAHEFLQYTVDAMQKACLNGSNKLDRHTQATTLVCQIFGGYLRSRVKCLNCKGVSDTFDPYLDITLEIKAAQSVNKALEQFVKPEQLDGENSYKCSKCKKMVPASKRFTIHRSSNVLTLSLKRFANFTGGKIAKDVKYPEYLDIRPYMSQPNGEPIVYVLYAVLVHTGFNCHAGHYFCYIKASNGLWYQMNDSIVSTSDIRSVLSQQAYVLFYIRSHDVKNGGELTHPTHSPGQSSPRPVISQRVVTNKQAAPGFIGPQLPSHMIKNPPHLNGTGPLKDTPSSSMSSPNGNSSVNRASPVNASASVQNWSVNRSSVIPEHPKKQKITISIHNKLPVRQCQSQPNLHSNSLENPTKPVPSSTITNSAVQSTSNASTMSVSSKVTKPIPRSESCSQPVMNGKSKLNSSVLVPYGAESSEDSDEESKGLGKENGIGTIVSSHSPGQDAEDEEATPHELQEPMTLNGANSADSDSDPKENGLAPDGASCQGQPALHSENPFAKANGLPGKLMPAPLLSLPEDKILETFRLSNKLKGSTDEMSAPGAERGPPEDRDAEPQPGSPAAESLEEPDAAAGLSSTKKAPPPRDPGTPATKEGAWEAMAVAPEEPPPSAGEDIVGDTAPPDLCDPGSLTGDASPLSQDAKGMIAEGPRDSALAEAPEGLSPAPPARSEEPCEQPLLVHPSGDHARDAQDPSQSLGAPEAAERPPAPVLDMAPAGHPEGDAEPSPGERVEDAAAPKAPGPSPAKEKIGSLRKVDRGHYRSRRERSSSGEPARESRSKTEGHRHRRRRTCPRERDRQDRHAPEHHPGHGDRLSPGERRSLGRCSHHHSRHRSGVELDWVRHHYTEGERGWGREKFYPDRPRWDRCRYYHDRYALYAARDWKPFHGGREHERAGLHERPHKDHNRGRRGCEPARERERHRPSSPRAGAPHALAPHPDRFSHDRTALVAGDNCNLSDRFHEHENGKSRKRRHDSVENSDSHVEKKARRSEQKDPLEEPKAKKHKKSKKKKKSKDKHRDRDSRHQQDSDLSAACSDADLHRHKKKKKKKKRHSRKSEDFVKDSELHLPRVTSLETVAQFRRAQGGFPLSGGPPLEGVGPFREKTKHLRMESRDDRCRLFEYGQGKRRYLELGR
Method in brief: (§1)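 Lysate from HEK293T cells, 495 µg per sample in Tris/CHAPS/IGEPAL buffer with protease inhibitors, was treated for 3 h in triplicate with fragment at 200 µM or vehicle. Biotin-Ahx-Ub-VS was next added at 0.5 µM final for 1 h. The labelled DUBs were enriched with NeutrAvidin, digested with LysC and trypsin, and run by diaPASEF LC-MS/MS, with values given as average log2 fragment/vehicle ratios by unpaired t-test on global-median-normalised Spectronaut quantities of proteins with ≥2 unique peptides.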

USP46 = USP46 (UniProt P62068)
USP46, sequence (P62068 whole entry): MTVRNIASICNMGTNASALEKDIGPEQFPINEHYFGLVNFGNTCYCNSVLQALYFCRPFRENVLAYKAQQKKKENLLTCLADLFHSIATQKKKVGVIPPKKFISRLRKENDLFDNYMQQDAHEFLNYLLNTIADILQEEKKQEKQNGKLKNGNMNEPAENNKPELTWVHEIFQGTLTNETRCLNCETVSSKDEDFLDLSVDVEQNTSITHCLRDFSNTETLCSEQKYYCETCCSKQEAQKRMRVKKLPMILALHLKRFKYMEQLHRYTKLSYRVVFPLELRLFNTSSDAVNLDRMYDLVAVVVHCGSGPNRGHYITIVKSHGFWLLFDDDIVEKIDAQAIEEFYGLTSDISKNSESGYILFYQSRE
Method in brief: as §1

USP47 = molecular target: T2, USP47 (UniProt Q96K76)
T2 sequence (whole entry): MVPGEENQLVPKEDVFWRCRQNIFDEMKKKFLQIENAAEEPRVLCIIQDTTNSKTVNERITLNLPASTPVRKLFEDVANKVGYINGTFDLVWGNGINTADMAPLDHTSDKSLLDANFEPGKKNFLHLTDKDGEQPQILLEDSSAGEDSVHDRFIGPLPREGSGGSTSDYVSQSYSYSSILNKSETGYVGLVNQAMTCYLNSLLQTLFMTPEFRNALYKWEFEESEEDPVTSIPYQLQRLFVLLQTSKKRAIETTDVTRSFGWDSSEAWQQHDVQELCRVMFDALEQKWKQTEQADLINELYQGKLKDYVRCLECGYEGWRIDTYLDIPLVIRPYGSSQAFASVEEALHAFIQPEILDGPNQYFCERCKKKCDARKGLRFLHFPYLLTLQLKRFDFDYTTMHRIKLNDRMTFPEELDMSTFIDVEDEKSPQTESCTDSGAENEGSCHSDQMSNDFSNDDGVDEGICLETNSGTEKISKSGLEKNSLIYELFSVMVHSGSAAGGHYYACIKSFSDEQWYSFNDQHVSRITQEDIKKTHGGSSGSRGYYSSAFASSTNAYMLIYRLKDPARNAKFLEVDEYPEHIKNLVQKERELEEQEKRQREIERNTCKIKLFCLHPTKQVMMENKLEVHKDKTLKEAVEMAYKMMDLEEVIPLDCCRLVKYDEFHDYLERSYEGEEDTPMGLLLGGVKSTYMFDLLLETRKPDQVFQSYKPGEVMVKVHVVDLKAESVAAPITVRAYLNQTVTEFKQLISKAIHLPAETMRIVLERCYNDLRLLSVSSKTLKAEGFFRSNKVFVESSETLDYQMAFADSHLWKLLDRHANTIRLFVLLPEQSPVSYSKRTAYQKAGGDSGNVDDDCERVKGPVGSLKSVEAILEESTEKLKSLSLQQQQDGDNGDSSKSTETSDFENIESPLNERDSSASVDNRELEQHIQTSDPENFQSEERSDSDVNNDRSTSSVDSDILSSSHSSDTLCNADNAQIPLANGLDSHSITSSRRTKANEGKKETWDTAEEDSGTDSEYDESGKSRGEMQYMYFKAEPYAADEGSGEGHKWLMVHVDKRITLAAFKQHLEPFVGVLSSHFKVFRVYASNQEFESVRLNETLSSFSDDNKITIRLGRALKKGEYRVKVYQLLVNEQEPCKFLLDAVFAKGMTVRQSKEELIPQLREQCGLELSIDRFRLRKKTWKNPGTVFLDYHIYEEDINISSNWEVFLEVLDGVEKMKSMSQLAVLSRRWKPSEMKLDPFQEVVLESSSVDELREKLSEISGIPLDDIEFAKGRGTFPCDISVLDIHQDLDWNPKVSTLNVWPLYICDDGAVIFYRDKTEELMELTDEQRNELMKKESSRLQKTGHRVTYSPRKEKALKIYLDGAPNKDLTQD
Method in brief: as §1

USP48 = molecular target: T3, USP48 (UniProt Q86UV5)
T3 sequence (whole entry): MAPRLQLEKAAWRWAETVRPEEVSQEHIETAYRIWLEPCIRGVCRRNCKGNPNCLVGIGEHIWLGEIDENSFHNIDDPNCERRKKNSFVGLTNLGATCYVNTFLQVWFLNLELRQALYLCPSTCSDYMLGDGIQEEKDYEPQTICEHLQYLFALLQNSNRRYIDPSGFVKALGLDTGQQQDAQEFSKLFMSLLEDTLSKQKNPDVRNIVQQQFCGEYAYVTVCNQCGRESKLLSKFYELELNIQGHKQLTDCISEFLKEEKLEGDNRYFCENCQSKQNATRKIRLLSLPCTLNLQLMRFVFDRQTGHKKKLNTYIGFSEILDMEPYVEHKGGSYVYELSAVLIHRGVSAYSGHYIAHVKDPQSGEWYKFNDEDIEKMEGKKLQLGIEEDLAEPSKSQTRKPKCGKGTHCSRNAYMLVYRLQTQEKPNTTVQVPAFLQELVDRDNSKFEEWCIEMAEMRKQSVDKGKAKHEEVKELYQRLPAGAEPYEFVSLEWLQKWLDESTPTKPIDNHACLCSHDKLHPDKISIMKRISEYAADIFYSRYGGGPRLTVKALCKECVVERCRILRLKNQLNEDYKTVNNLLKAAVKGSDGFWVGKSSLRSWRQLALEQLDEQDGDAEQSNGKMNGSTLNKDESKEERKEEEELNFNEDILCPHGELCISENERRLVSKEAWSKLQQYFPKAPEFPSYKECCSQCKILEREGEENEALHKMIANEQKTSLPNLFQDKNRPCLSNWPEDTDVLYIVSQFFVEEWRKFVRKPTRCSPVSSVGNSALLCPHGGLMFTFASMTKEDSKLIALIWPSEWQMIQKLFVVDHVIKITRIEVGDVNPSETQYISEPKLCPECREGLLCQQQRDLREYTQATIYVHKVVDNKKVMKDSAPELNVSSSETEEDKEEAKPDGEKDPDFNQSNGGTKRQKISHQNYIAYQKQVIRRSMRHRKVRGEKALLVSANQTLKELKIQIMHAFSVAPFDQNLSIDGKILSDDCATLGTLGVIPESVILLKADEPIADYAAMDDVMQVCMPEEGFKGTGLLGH
Method in brief: as §1

USP5 = molecular target: T4, USP5 (UniProt P45974)
T4 sequence (whole entry): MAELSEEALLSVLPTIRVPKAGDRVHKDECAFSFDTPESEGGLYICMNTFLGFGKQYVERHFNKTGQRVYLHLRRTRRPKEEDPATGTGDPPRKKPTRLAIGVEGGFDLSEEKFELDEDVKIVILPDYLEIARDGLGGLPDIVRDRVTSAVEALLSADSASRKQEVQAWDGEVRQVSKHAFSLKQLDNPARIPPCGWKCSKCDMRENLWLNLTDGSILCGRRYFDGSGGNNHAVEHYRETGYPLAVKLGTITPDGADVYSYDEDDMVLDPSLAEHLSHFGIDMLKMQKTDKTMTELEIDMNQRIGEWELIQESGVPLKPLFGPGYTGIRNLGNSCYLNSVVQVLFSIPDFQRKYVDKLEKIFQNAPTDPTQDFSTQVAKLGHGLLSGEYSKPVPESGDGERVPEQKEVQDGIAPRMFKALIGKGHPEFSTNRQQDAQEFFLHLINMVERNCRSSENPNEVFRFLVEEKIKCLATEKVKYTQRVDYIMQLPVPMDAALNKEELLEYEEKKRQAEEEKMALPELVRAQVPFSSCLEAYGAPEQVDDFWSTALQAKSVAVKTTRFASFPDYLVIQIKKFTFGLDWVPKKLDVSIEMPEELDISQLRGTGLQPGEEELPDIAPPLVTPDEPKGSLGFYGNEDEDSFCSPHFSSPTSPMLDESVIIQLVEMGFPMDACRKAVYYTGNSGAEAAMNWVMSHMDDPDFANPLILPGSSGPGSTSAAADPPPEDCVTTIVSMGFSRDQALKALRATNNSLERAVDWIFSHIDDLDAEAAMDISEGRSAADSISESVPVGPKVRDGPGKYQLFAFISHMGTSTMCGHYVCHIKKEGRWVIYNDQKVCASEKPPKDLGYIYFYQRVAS
Method in brief: as §1

USP54 = USP54 (UniProt Q70EL1)
Method in brief: as §1

USP7 = USP7 (UniProt Q93009)
USP7, sequence (Q93009 whole entry, looked up): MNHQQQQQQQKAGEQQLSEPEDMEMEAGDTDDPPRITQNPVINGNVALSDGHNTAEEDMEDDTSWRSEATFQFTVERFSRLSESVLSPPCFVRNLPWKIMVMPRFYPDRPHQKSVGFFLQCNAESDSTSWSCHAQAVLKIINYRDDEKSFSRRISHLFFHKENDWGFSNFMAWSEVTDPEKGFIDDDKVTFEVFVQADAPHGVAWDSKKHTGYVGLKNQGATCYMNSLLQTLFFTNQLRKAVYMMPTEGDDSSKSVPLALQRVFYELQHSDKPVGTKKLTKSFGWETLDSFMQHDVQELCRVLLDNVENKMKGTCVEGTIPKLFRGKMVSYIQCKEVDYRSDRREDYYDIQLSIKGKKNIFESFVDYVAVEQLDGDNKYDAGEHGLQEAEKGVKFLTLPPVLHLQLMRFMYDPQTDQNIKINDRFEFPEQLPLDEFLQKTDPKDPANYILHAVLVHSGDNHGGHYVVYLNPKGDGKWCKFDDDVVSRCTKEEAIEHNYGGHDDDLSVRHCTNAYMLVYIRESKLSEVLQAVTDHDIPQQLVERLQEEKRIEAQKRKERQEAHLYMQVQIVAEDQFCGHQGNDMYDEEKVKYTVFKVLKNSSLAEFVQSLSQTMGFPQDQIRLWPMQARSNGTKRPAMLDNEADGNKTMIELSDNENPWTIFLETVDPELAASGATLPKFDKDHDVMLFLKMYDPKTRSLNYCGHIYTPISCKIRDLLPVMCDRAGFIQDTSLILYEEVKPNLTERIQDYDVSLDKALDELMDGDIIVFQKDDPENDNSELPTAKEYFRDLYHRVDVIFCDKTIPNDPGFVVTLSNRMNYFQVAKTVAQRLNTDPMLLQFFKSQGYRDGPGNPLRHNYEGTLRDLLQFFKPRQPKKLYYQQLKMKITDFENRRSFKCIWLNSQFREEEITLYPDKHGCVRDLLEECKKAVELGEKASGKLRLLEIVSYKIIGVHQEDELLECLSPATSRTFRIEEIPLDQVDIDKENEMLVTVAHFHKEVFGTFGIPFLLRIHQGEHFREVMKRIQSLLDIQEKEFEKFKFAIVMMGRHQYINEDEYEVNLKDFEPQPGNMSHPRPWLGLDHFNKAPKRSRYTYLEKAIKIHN
Method in brief: as §1

USP8 = molecular target: T5, USP8 (UniProt P40818)
T5 sequence (whole entry): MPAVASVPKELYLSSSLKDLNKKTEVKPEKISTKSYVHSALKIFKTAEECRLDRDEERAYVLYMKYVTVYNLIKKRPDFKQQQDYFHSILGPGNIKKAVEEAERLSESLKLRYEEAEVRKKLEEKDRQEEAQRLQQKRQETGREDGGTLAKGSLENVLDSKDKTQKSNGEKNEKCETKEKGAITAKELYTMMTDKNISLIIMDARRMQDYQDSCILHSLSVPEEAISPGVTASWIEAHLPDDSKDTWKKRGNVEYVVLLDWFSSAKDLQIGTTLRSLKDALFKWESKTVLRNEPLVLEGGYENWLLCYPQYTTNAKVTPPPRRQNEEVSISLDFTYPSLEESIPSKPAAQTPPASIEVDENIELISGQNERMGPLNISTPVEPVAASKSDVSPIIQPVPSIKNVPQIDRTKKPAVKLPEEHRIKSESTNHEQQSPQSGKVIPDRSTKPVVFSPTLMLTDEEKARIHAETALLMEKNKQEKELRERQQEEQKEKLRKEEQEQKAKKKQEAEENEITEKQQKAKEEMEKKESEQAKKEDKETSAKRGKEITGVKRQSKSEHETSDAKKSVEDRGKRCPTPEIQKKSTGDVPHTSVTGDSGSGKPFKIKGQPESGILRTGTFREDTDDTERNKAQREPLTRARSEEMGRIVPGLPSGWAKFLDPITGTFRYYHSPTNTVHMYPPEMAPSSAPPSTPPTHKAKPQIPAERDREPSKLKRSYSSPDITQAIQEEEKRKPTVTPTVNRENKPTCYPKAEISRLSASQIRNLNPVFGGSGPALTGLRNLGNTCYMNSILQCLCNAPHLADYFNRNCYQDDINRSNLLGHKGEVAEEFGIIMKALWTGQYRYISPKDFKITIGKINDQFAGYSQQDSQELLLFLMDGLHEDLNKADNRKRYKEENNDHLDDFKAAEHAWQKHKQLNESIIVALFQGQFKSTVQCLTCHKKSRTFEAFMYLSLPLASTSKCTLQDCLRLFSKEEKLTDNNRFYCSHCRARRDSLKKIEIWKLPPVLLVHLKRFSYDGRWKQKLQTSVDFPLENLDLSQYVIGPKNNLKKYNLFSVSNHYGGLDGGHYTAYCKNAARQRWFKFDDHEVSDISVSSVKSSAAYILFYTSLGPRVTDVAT
Method in brief: as §1

USP9X = USP9X (UniProt Q93008)
USP9X, sequence (Q93008 whole entry): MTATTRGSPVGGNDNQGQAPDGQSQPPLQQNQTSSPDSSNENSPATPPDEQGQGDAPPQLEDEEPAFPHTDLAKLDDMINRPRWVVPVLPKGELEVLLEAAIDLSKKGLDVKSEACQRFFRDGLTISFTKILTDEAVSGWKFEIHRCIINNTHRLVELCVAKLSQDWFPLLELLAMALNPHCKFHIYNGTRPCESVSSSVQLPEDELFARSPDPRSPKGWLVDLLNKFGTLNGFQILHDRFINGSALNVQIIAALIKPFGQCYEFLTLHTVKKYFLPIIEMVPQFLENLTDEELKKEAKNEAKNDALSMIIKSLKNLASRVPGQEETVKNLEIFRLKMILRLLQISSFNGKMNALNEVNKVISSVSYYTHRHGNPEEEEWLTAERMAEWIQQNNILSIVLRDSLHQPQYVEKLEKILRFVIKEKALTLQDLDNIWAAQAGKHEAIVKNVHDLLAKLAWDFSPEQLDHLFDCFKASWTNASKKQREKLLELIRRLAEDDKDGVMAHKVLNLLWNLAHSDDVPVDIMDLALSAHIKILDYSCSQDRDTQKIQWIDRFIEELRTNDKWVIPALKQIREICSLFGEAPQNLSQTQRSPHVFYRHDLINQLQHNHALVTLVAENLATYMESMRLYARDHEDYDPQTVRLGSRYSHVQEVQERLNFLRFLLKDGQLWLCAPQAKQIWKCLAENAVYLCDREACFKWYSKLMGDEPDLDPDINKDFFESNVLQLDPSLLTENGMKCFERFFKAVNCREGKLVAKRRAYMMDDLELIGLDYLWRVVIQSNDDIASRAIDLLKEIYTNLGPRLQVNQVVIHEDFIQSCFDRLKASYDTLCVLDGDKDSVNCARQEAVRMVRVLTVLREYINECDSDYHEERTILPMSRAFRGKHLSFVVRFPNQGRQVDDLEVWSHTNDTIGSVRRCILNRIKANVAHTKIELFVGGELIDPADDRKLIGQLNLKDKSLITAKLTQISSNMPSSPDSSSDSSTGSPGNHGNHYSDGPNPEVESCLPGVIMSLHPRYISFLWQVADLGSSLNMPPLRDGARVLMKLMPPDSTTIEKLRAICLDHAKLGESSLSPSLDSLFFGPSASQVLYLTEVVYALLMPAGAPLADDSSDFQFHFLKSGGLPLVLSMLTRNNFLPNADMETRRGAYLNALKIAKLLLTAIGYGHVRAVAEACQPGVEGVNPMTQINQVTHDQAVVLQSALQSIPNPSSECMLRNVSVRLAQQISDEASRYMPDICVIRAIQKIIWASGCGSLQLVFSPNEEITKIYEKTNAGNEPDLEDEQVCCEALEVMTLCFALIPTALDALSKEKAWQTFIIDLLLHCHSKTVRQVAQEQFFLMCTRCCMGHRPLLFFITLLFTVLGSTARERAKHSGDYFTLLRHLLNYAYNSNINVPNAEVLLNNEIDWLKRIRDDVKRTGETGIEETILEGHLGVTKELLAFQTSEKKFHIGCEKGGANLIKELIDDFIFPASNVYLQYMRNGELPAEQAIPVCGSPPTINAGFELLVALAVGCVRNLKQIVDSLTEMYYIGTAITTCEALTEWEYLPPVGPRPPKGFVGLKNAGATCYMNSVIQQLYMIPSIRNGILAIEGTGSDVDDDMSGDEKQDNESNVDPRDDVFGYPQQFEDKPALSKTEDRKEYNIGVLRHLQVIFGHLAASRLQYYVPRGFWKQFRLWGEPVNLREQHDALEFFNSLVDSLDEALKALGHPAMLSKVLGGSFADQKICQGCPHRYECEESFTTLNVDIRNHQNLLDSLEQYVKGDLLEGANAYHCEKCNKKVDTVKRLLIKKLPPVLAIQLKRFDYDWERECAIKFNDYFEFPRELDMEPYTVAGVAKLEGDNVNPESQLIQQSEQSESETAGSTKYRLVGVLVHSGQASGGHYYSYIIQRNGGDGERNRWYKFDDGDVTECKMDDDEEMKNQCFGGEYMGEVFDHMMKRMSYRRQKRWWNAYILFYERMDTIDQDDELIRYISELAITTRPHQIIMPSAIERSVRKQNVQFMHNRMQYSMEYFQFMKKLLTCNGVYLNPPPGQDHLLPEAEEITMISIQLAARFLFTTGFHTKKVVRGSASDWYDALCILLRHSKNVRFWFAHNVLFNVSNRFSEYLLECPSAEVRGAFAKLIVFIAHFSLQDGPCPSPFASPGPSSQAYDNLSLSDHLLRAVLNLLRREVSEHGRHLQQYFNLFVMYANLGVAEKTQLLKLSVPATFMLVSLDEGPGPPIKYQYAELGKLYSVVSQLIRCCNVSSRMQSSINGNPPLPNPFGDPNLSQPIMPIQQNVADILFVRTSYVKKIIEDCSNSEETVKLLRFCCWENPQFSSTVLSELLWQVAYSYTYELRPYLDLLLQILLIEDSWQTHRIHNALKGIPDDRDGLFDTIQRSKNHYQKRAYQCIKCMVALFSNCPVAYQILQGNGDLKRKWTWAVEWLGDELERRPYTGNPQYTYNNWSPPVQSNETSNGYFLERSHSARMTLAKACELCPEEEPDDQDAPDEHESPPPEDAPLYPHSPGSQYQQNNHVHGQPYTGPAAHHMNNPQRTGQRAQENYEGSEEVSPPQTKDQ
Method in brief: as §1

UniProt O00487 = molecular target: UniProt O00487
UniProt O00487, sequence (O00487 whole entry): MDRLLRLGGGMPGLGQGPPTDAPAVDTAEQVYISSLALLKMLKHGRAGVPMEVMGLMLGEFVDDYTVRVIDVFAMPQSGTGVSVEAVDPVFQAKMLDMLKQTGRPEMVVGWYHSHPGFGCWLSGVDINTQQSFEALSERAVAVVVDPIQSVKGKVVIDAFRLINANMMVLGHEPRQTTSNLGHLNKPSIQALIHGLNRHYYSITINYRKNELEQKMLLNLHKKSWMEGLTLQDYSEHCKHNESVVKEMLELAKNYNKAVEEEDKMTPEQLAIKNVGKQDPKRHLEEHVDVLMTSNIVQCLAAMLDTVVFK
Method in brief: as §1

Measured: log2 ratio of Biotin-Ahx-Ub-VS probe labelling

Cc1nnc(C(NC(=O)CCl)c2ccccc2)n1C (stereo not given)
inactive: USP42 0.478 | USP46 0.418 | USP47 0.26 | USP48 0.313 | USP5 0.627 | USP54 0.407 | USP7 0.438 | USP8 0.467 | USP9X 0.432 | UniProt O00487 0.442

CC(O)CC1CCN(C(=O)CCl)CC1 (stereo not given)
inactive: USP42 0.406 | USP46 -0.263 | USP47 -0.689 | USP48 0.00631 | USP5 -0.447 | USP54 -0.0986 | USP7 -0.335 | USP8 -0.0562 | USP9X -0.195 | UniProt O00487 -0.189

Cc1ccc(CNC(=O)CCl)nc1C.Cl
inactive: USP42 0.369 | USP46 0.12 | USP47 0.076 | USP48 -0.13 | USP5 -0.461 | USP54 -0.18 | USP7 -0.299 | USP8 -0.217 | USP9X 0.0101 | UniProt O00487 -0.156

Cl.O=C(CCl)N1CCc2ncncc2C1
inactive: USP42 0.0472 | USP46 -0.292 | USP47 -0.409 | USP48 -0.0378 | USP5 -0.0354 | USP54 0.253 | USP7 -0.411 | USP8 -0.218 | USP9X -0.425 | UniProt O00487 -0.0759
